PubChem BioAssay AID463173 (ICCB-Longwood Screening Facility, Harvard Medical School, 2010)
Among all 52,000 compounds or so, about 1,700 (3.3%) were called active. The sample holds actives, similar compounds and a random draw of the others, so the mix is not that of the screen. Values without a mark were called inactive. Cut-off read from the data, not from the text of the source: active = survival mostly below about 52% (no sharp cut-off); inactive = mostly above about 56%.

system: Wild type; assay: growth inhibition of S. aureus wild type versus tarO mutant, primary screen, teichoic acid synthesis inhibitors, RN4220, OD600 (AID 463173); conditions: S. aureus RN4220 wild type/DeltatarO growth, OD600, 18 h, hits give low values, screened at 18.75 µg/mL (by protocol)

SMILES | survival
CCOc1ccc(CCNC(=O)c2nn(-c3ccc(OC)c(Cl)c3)c(=O)c3c2c2ccccc2n3C)cc1OCC | 88%
Cc1cccc(NCc2nc3ccccc3n2CCOc2ccccc2C)c1 | -18% (active)
COc1ccc(Cn2c(CNS(=O)(=O)c3ccc4c(c3)CCCC4)nc3cccnc32)cc1 | 133%
O=C(c1ccc2c(c1)N(Cc1ccccc1)C(=O)c1ccccc1S2(=O)=O)N1CCc2ccccc21 | 87%
CC(C)c1ccc(C(=O)CC2(O)C(=O)N(CCc3ccccc3)c3ccc(Cl)cc32)cc1 (stereo unspecified) | 33%
COc1ccccc1C(=O)CC1(O)C(=O)N(CC(N)=O)c2ccccc21 (stereo unspecified) | 65%
CCc1ccccc1NC(=O)CN1C(=O)C2CCCN2c2ccc(S(=O)(=O)N(CC)CC)cc21 (stereo unspecified) | 81%
COc1ccccc1CNC(=O)Cn1ncc2c3ccccc3n(Cc3ccccc3C)c2c1=O | 85%
CCOC(=O)c1ccc2ncc(C(=O)OCC)c(Nc3ccc(C)c(Br)c3)c2c1 | 72%
Cc1ccc(-n2ncc3c(NCCC4=CCCCC4)ncnc32)cc1 | -3% (active)
Cc1cccn2c(=O)c3cc(C(=O)NCC(C)C)sc3nc12 | 80%
CCN(CC)CCN(C(=O)c1ccc(C(=O)OC)cc1)c1nc2ccc(Cl)cc2s1 | -6% (active)
COCc1c(Br)c(C)nc2sc3c(=O)n(-c4cccc(Br)c4)nnc3c12 | 87%
CCCSc1nnc2n(-c3cccc(C)c3)c(=O)c3c4c(sc3n12)CCCC4 | 2% (active)
O=C(CN1C=NS(=O)(=O)c2ccc(C(F)(F)F)cc21)Nc1cccc(C(F)(F)F)c1 | 76%
O=S(=O)(c1ccc(-c2csc(=Nc3ccc(OC(F)(F)Cl)cc3)n2CCCO)cc1)N1CCCC1 | 132%
COc1ccc(C(CNC(=O)c2ccc(C)cc2)N2CCOCC2)cc1 (stereo unspecified) | 92%
Cc1ccc(NC(=O)Cc2coc3ccc(C(C)C)cc23)cc1Cl | 53%
CCOC(=O)N1CCc2c(sc3c2c(=O)n(-c2ccc(Cl)cc2)c(=O)n3Cc2cccc(OC)c2)C1 | 120%
Cc1ccc(CNC(=O)Cn2ncc3c([nH]c4ccc(C)cc43)c2=O)cc1 | 79%
CCOC(=O)c1cnc(N2CCN(c3ccc(C)cc3C)CC2)c2ccccc12 | 112%
CCC(=O)N1c2ccc(S(=O)(=O)CCC(=O)NCc3ccccc3OC)cc2CC1C (stereo unspecified) | 87%

SMILES | survival
COc1ccc(-c2nc(C)c(CCNC(=O)c3cccs3)s2)cc1OC | 69%
COc1ccc(-c2c3c(=O)n(C)c(=O)n(C)c3c3n2-c2ccccc2NC3c2ccc(O)cc2O)cc1 (stereo unspecified) | -8% (active)
O=C(Nc1c(C(=O)N2CCN(c3ccccc3)CC2)oc2ccccc12)c1ccco1 | 10% (active)
COCCn1c(SCC(=O)c2c(C)[nH]c3ccccc23)nc2cc(C(=O)NC(C)C)ccc2c1=O | 74%
O=C(O)CSc1nc2ccccc2nc1N1CCCCC1 | 62%
Cc1c(Cl)cccc1-n1nnc(-c2nc(-c3ccc4c(c3)OCO4)no2)c1C | 73%
Cc1cccc(N2CCN(C(=O)CCS(=O)(=O)c3ccc4c(c3)CC(=O)N4C)CC2C)c1 (stereo unspecified) | -4% (active)
CC(=O)c1ccc(Nc2nc3ccccc3nc2-n2nc(C)cc2C)cc1 | 54%
CC(C)CCNC(=O)c1ccc2c(c1)N(C)C(=O)c1ccccc1S2 | -6% (active)
CCOc1ccc(C(=O)NCCc2sc(-c3ccc(F)cc3)nc2C)cc1 | 97%
CCC(=O)N1CCc2cc(Br)cc(S(=O)(=O)N3CCCC(C(=O)Nc4ccc(C(C)C)cc4)C3)c21 (stereo unspecified) | 106%
COCCCNS(=O)(=O)c1cc(-c2onc(C)c2C)ccc1OC | 111%
CCOc1ccc2c(c1)[C@@H]1C=CC[C@@H]1[C@H](c1ccccc1Cl)N2 | 0% (active)
COc1ccc(NC(=O)c2nnn(CC(=O)Nc3cc(C)cc(C)c3)c2N)c(OC)c1 | 139%
CCOC(=O)c1cnc2c(ccc3ccccc32)c1Nc1ccccc1OCC | 109%
COc1ccc(C2=NC(c3ccncc3)=Nc3ccc(Br)cc3N2)cc1 | 94%
Clc1ccc(N2CCN(c3ncnc4c3nc3n4CCCC3)CC2)cc1 | 73%
CCOc1ccc(CCNC(=O)c2csc3c2CCCCC3)cc1 | 81%
COCCCNC(=O)c1ccc2c(c1)nc(C)n2-c1cccc(C)c1 | 69%
CC1=C(c2ccc(C(C)C)cc2)S(=O)(=O)N=C1N1CCC(C(=O)NCCc2ccco2)CC1 | 1% (active)
Cc1ccc(CNC(=O)CSCc2nc(-c3ccc(Cl)cc3)oc2C)cc1 | 88%
CC(C)(C)C(=O)Nc1cccc(-c2cn3cccnc3n2)c1 | 70%

SMILES | survival
CCN(CC)C(=O)Cn1c(SCC(=O)Nc2ccc(C)c(C)c2)nc2ccccc21 | 133%
CC1=C(C(=O)Nc2ccccc2Br)C2(CCC(C)CC2)OC1=O (stereo unspecified) | 83%
Cc1cccc(OCC(=O)OCc2cc(=O)n3nc(C4CCCCC4)sc3n2)c1 | 100%
COc1ccccc1OCCn1cc(C(=O)c2cccs2)c2ccccc21 | 102%
Cn1c(SCC(=O)c2ccc(F)cc2)nnc1-c1ccccc1Br | 74%
CCN(CC)S(=O)(=O)c1ccc(NC(=O)[C@H](CSCc2ccccc2)N2Cc3ccccc3C2=O)cc1 | 130%
O=c1c(NCc2ccccc2Cl)nccn1-c1ccccc1 | -1% (active)
COC(=O)c1ccc(Cn2nnc3sc4c(c3c2=O)CCC(C)C4)cc1 (stereo unspecified) | 75%
COc1ccccc1CNC(=O)CN1C(=O)c2cccnc2Oc2ccccc21 | 64%
O=C(NCCc1nc2ccccc2n1CCOc1ccc(Cl)cc1)C1CCCCC1 | 20%
O=C(Cn1c(=O)sc2ccccc21)OCc1ccccc1 | 118%
COc1ccc(-c2nc(CNC(=O)Nc3ccccc3)c(C)o2)cc1 | 84%
Cc1cccc(Cc2c(C)nc3c(-c4ccccc4)c(C)[nH]n3c2=O)c1 | 4% (active)
CCOc1ccccc1N1CC(c2nc3ccccc3n2CCOc2ccccc2OC)CC1=O (stereo unspecified) | 107%
O=C(NCc1ccccc1Cl)c1cc(=O)[nH]c2ccc(S(=O)(=O)N3CCCCC3)cc12 | 83%
Cc1ccc(CNC(=O)c2ccc(CSCc3ccc(Cl)cc3)o2)cc1 | 85%
O=C(c1ccccc1)n1nc(-c2ccc(Cl)cc2)nc1NCc1ccco1 | 25% (active)
Cc1ccccc1C(=O)Nc1sc2c(c1C(=O)N1CCCCC1)CCC(C(C)(C)C)C2 (stereo unspecified) | 1% (active)
COC(=O)c1c(NC(=O)CCCOc2ccc(C(C)(C)C)cc2)sc2c1CCC(C)C2 (stereo unspecified) | 30%
Cc1c(CCNS(=O)(=O)c2ccccc2)sc2nc(-c3ccc(Cl)cc3)nn12 | 1% (active)
CCc1ccc(C(=O)c2cn(Cc3ccccc3)c3cc(OC)c(OC)cc3c2=O)cc1 | 97%
COc1ccc2nc3oc(C(=O)Nc4cccc(C(F)(F)F)c4)cc3cc2c1 | 66%
